The nature of assay [1]: binders of probe aFSTL3 on microarray, primary screen, stem cell growth factor project, biochemical, small-molecule microarray, fluorescence 635/667 (AID 1064).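 Also: measures binding of the biotinylated anti-FSTL3 antibody to printed compounds.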 The settings on record: higher = more signal.
Assay [2] is described as follows: binders from COS7 lysate, DM2A8 probe, primary screen, torsin A project, cell lysate, small-molecule microarray, fluorescence 635/667 (AID 1065). The settings on record: higher = more signal, COS7 lysate expressing mutant human TOR1A.
The nature of assay [3]: binders of probe aFGF2 on microarray, primary screen, stem cell growth factor project, biochemical, small-molecule microarray, fluorescence 635/667 (AID 1067).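 Also: measures binding of biotinylated aFGF2 protein to printed compounds on slides; z-score merges feature fluorescence and signal-to-noise across triplicate slides.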 Conditions: higher = more signal.
Assay [4] in a line: binders of probe aFGF10 on microarray, primary screen, stem cell growth factor project, biochemical, small-molecule microarray, fluorescence 635/667 (AID 1071).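 Also: score merges 667 nm spot intensity and signal to noise from triplicate slides.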 Conditions: higher = more signal.
Assay [5] addresses Neurogenic locus notch homolog protein 2 (Homo sapiens) (UniProt Q04721). Description: Notch2 binders on small-molecule microarrays, primary screen, biochemical, small-molecule microarray, 635 nm fluorescence, stem cell growth factors (AID 1073). Conditions: Notch2 binding, higher = more signal.
Assay [6] addresses Pro-neuregulin-1, membrane-bound isoform (Homo sapiens) (UniProt Q02297). Description: NRG1 binders on small-molecule microarrays, primary screen, psychiatric disease protein project, biochemical, small-molecule microarray, fluorescence 635/667 (AID 1075).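 Also: score combines 667 nm spot fluorescence with signal to noise.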 The settings on record: NRG1 binding, 635 nm fluorescence, higher = more signal.
For assay [7], the system named is Neuregulin-1 EGF-like domain. Description: binders of neuregulin-1 EGF-like domain, primary screen, biochemical, small-molecule microarray, 635 nm fluorescence (AID 1081).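 Also: binding of the protein to compounds printed on small-molecule microarray slides.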 Conditions: small-molecule microarray binding, higher = more signal.
A short description of assay [8]: FRG1 promoter luciferase signal modulators, primary screen, FRG1 inhibition for FSHD, cell-based, C2C12 myotubes, firefly/Renilla luciferase, luminescence (AID 1084). Conditions: higher = more signal, called active from +8 up or from −8 down.
Assay [9] can be described thus: binders of probe aFST on microarray, primary screen, stem cell growth factor project, biochemical, small-molecule microarray, fluorescence 635/667 (AID 1086).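 Also: score merges 667 nm fluorescence with signal-to-noise of each printed compound spot.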 Conditions: higher = more signal.
Assay [10] in a line: binders of probe aHhip on microarray, primary screen, stem cell growth factor project, biochemical, small-molecule microarray, fluorescence 635/667 (AID 1087).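 Also: score merges spot fluorescence at 667nm with spot signal to noise ratio.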 The settings on record: higher = more signal.
Assay [11] has as its system PRMT1 (protein arginine N-methyltransferase 1). Description: PRMT1 binders on small-molecule microarrays, primary screen, biochemical, small-molecule microarray, 635 nm fluorescence (AID 1088).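 Also: binding of Prmt1 protein to compounds spotted on small-molecule microarray slides.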 Conditions: small-molecule microarray binding, higher = more signal.
The nature of assay [12]: yeast growth modulation, basal conditions, primary screen, YJM789 clinical isolate, OD600, 24 h (AID 1089).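 Also: growth of clinical yeast isolate S. cerevisiae YJM 789 seeded 1000 cells per well; test concentration not given here.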 The settings on record: S. cerevisiae YJM789 growth, higher = more signal, called active from +8 up or from −8 down.
Assay [13] is described as follows: fission yeast growth modulation, primary screen, strain 972, OD600, 24 h, no modulator (AID 1090).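 Also: basal condition with compound alone and no growth modifier present; test concentration not given here.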 The settings on record: S. pombe 972 growth, higher = more signal, called active from +8 up or from −8 down.
Assay [14] can be described thus: S. cerevisiae growth modulation with rapamycin, primary screen, strain BY4716, OD600, 96 h (AID 1091). Also: test concentration not given here. Conditions: higher = more signal, called active from +8 up or from −8 down.
The target of assay [15] is Torsin-1A-interacting protein 2 (Homo sapiens) (UniProt Q8NFQ8). The experiment in a line: LULL1 binders on small-molecule microarray, primary screen, cell lysate, human LULL1 lysate, 635/667 nm fluorescence (AID 1092).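 Also: score merges per-feature 667 nm fluorescence with signal-to-noise.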 The settings on record: hLULL1 lysate binding, 635 nm fluorescence, higher = more signal.
A short description of assay [16]: E. coli growth modulation, two-sided OD650, primary screen, E. coli filamentation project, strain DRC41, 24 h (AID 1093).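 Also: MC1000 strain lacking acrAB efflux and sulA so SOS filamentation is blocked; test concentration not given here.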 Conditions: OD650, 24 h, higher = more signal, called active from +8 up or from −8 down.
A short description of assay [17]: small-molecule microarray binders of probe aLefty2, primary screen, biochemical, biotinylated probe, 635/667 nm fluorescence (AID 1094).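 Also: score merges spot fluorescence near 667 nm with spot signal-to-noise ratio.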 Conditions: higher = more signal.

SMILES strings stand for the structures. Active and inactive are the calls of the source.

Chain of Torsin-1A-interacting protein 2 (Homo sapiens) (Q8NFQ8 whole entry, looked up): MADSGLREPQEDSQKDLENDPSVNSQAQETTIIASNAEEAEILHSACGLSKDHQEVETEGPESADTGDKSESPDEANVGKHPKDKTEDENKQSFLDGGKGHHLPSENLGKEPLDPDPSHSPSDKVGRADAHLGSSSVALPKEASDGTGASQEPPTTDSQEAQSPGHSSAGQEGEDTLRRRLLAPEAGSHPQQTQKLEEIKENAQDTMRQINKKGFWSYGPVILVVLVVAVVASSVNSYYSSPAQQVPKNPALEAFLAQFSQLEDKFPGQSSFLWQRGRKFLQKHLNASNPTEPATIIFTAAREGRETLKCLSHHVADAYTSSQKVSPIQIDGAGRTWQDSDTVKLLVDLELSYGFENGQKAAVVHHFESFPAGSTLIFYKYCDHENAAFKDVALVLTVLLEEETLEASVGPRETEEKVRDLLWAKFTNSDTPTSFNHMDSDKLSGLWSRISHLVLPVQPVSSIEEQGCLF
Chain of Pro-neuregulin-1, membrane-bound isoform (Homo sapiens) (Q02297 whole entry, looked up, the tested form may be a part, canonical isoform): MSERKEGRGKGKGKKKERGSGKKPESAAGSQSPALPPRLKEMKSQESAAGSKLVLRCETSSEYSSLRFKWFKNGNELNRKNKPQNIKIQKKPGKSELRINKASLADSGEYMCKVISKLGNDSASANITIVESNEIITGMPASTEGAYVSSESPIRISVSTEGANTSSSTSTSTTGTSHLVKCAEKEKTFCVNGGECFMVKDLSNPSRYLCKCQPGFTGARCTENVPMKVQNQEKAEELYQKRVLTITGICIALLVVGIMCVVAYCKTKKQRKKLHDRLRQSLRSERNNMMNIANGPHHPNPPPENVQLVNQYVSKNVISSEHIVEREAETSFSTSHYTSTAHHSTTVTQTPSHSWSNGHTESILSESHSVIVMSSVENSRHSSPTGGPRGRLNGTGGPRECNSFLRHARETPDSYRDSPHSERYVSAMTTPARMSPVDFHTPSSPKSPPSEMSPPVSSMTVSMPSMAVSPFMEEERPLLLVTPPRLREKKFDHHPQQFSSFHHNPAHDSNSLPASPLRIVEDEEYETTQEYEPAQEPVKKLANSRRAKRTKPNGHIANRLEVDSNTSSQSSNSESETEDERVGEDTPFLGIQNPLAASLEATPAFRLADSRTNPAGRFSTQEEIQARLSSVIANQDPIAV
Chain of Neurogenic locus notch homolog protein 2 (Homo sapiens) (Q04721 whole entry, looked up, canonical isoform): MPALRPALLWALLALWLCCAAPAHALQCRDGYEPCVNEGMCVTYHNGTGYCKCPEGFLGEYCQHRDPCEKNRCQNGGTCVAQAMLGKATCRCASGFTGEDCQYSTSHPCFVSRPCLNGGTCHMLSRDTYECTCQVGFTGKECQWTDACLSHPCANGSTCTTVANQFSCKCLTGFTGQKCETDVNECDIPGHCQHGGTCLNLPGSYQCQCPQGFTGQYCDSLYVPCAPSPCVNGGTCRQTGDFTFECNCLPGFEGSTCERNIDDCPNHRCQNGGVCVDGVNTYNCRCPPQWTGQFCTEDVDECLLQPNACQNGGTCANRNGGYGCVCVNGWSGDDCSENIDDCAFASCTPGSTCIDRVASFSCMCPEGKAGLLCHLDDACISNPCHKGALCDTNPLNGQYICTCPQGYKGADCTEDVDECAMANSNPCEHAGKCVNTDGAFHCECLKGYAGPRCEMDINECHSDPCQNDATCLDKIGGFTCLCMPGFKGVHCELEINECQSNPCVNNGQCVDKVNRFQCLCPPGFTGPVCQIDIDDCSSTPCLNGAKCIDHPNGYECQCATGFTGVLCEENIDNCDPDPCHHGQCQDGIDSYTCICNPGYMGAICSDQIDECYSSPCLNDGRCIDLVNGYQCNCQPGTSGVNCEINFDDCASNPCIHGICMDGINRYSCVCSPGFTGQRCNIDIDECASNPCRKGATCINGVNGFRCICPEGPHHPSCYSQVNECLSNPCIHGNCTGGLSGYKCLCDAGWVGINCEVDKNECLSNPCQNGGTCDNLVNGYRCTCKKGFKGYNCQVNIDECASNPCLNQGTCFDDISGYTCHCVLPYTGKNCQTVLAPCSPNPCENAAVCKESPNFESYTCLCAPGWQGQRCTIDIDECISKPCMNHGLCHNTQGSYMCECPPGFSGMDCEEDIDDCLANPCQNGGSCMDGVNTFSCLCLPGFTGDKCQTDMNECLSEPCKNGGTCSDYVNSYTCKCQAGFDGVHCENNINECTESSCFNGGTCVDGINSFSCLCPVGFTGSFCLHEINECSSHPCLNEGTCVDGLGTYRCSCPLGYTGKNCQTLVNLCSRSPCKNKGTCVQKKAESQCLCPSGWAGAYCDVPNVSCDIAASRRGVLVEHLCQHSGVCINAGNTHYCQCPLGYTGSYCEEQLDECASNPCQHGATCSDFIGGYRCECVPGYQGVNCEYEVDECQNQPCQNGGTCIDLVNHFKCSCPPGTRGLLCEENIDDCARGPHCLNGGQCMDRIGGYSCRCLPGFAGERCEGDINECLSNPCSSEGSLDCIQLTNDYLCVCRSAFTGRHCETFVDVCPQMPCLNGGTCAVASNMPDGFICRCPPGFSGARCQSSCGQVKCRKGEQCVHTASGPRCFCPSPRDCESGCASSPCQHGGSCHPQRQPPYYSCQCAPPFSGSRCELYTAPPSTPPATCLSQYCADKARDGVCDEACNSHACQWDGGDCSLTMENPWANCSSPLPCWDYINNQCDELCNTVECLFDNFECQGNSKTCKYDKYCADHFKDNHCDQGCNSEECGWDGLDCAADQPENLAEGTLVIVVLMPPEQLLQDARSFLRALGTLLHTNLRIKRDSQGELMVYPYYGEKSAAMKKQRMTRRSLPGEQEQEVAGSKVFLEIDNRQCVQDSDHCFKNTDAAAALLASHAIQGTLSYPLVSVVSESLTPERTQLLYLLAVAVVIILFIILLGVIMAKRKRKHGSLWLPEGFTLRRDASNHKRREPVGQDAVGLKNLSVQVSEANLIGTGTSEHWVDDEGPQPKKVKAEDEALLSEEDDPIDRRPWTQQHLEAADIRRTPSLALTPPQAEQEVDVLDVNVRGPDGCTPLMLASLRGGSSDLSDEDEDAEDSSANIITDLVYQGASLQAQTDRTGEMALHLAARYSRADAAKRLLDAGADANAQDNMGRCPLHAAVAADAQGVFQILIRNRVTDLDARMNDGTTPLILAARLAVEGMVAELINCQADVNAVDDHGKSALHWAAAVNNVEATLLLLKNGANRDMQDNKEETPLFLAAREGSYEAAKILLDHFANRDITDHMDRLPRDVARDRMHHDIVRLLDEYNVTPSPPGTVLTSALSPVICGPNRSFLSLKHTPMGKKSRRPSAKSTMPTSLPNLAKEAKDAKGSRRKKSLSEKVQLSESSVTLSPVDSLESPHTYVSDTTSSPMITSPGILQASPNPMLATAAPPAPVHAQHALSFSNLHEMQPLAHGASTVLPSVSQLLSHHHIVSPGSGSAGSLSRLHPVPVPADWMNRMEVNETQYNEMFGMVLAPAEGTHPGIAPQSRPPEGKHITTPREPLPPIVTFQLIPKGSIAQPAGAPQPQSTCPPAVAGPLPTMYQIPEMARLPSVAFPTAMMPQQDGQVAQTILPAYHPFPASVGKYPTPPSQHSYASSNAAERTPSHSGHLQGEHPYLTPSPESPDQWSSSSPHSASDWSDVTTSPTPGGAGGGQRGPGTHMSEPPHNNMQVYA

`C=C(COC)C(=O)CC[C@H](OC(=O)c1ccccc1-c1ccccc1C(=O)O)c1ccccc1OCCO`: the composite z-score in [1] is 0.181; in assay [2], 0.607; in [3] it was -0.129; in assay [4] it was 0.247; in [5], -0.453; in assay [6], 0.867. Further, the composite z-score in assay [7] was 0.761; in [9] it was -0.0824; in [10], -0.16; in assay [11], 1.56; in assay [15], 1.13; in assay [17] it was -0.235. Also, the z-score was -0.621 (inactive) in [8]; -0.0355 (inactive) in [12]; -1.37 (inactive) in [13]; -1.08 (inactive) in assay [14]; 1.4 (inactive) in assay [16].

Take `C=CCNC(=O)[C@H]1[C@@H]2C(=O)O[C@@H](c3ccccc3)[C@@H](c3ccccc3)N2[C@@H](c2ccc(OCCO)cc2)[C@]12C(=O)Nc1ccc(C#CCCO)cc12`: the composite z-score in assay [1] is 0.268; in assay [2] it was 1.14; in [3] it was -0.0901; in assay [4] it was -0.168; in assay [5], -0.23; in assay [6] it was 1.08. Further, the composite z-score in assay [7] is 1.15; in [9], 0.219; in assay [10], -0.0994; in assay [11], 1.57; in assay [15] it was 2.42; in assay [17] it was -0.148. Further, the z-score is -4.1 (inactive) in [8]; 0.443 (inactive) in assay [12]; -1.91 (inactive) in assay [13]; 2.38 (inactive) in [14]; 2.71 (inactive) in assay [16].

As to `CCCCCN1CC=CC23O[C@@H]4/C=C\CCC(C)OC(=O)C4[C@H]2C(=O)N(CCO)[C@@H]3C1=O` (some centres undefined), the composite z-score is 0.767 in assay [1]; 2.14 in [2]; -0.216 in assay [3]; -0.807 in [4]; -0.762 in assay [5]; 0.77 in [6]. For the same compound, the composite z-score in assay [7] is 1.13; in assay [9] it was -0.639; in assay [10], -0.16; in [11], -0.754; in assay [15], 1.45; in assay [17] it was -0.139. In addition, the z-score is 0.569 (inactive) in [8]; -0.139 (inactive) in assay [12]; -1.24 (inactive) in assay [13]; -0.0531 (inactive) in assay [14]; 2.35 (inactive) in assay [16].

For `C=CC[C@@]1(C(=O)NCc2ccccc2)N=C(c2ccc(OCCCO)cc2)O[C@@H]1c1ccccc1`, the composite z-score is 1.17 in assay [1]; 0.945 in [2]; -0.0778 in assay [3]; -0.523 in assay [4]; -0.347 in assay [5]; 1.61 in assay [6]. Further, the composite z-score in [7] is 0.845; in assay [9] it was 0.3; in assay [10], -0.191; in assay [11], 1.29; in assay [15], 3.19; in assay [17], 0.195. In addition, the z-score in [8] is -2.56 (inactive); in assay [12], -2.54 (inactive); in [13], -4.81 (inactive); in assay [14], 12.3 (active); in assay [16], 2.92 (inactive).

Regarding `C=C1C=C(Br)C2(OCCCO2)[C@H]2OC12` (some centres undefined), the composite z-score in assay [1] was -0.199; in assay [2], 0.249; in assay [3] it was -0.128; in assay [4], 0.325; in assay [5], -0.175; in assay [6], -0.188. Moreover, the composite z-score in assay [7] is -0.221; in assay [9] it was 0.206; in [10], 0.0274; in assay [11], -0.83; in assay [15], -0.38; in [17] it was -0.116. Moreover, the z-score in assay [8] is 1.04 (inactive); in [12] it was -0.23 (inactive); in assay [13] it was -0.54 (inactive); in assay [14] it was 0.405 (inactive); in assay [16], 0.294 (inactive).

For `C[N+](C)(C)CCCC[C@@H]1NC(=O)[C@H]2C[C@@H](C(=O)NCCCCCN)[C@@H](c3cccc(OCCO)c3)N2C1=O`, the composite z-score in [1] is 0.89; in assay [2], 0.419; in assay [3] it was -0.0164; in [4], 0.372; in [5] it was 0.529; in [6] it was 2.07. For the same compound, the composite z-score in assay [7] was found to be 0.739; in assay [9] it was 1.69; in [10] it was 0.242; in assay [11] it was 0.665; in [15] it was 2.7; in [17], 0.739. Moreover, the z-score in assay [8] was -0.309 (inactive); in [12], -0.706 (inactive); in assay [13] it was -2.62 (inactive); in assay [14] it was -0.207 (inactive); in assay [16], 2.4 (inactive).

On to `C=CC[C@@H](OC(=O)Nc1ccc(SC)cc1)c1ccc(OCCO)cc1`, for which the composite z-score is 1.15 in assay [1]; -0.325 in assay [2]; -0.175 in [3]; -0.932 in [4]; -1.77 in [5]; 0.767 in [6]. For the same compound, the composite z-score is 0.801 in assay [7]; -0.464 in assay [9]; -0.251 in [10]; -0.306 in [11]; 2.42 in assay [15]; 0.214 in assay [17]. For the same compound, the z-score in assay [8] was 4.02 (inactive); in assay [12], -0.0227 (inactive); in assay [13], -3.88 (inactive); in [14], 0.0294 (inactive); in assay [16], 1.4 (inactive).

Source of the values: PubChem BioAssay.
